Experiment [1] in a line: Nuclear factor erythroid 2-related factor 2/antioxidant responsive element (Nrf2/ARE) small molecule agonists: qHTS cell viability counter screen in human keratinocytes (AID 1919968; active means well fitted curve in the direction sought with a large enough effect in the repeat runs; an effect the other way counts as inactive or inconclusive; further: nearly all actives have a fitted effect of over 55% in size). An outline of the steps:
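KeratinoSens HaCaT cells, 1,500/well, preincubated 5 h, then exposed to compounds in DMSO for 23 h at 37 C/5% CO2. Viability read as CellTiter-Fluor fluorescence after 1 h, in the same wells as the ARE-luciferase read.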

The nature of experiment [2]: Nuclear factor erythroid 2-related factor 2/antioxidant responsive element (Nrf2/ARE) small molecule agonists: luciferase reporter gene qHTS assay in human keratinocytes (AID 1919969; further: nearly all actives have a fitted effect of over 35% in size; further: potency means the concentration at half of the fitted maximal effect). (A reporter such as luciferase makes a cellular process visible.)
Experiment [3] has as its target Gonadotropin-releasing hormone receptor (Homo sapiens) (UniProt P30968). In words: Human gonadotropin-releasing hormone receptor (GnRHR) small molecule agonists, calcium flux assay in GnRHR-HEK293 cells (AID 1920063). Further: nearly all actives have a fitted effect of over 35% in size. The procedure, abridged:
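HEK293 cells stably expressing human GnRHR were dye-loaded for 1 h at 37 C. Compound was added in agonist mode and fluorescence (Ex/Em 480/540) recorded kinetically for 3 min. Fifteen concentrations, triplicates.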

Experiment [4] concerns the target KiSS-1 receptor (Homo sapiens) (UniProt Q969F8). The experiment is described as follows: Human kisspeptin (KISS1R) small molecule agonists, calcium flux assay in KISS1R-HEK293 cells (AID 1920064; active means well fitted curve in the direction sought with a large enough effect in the repeat runs; an effect the other way counts as inactive or inconclusive). An outline of the steps: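 HEK293 cells stably expressing human KISS1R were loaded with calcium dye for 1 h at 37 C, then given compound; fluorescence (Ex/Em 480/540) was read kinetically for 3 min. Fifteen concentrations, triplicate.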

Experiment [5] in a line: G protein-coupled receptor (GPCR) small molecule agonists, calcium flux assay: HEK293 wild type cell line counter screen (AID 1920065). An outline of the steps: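 Wild-type HEK293 cells plated 18 h, loaded with calcium dye 1 h at 37 C, then compounds added in agonist mode (ATP as positive control). Kinetic fluorescence Ex/Em 480/540 recorded 3 min at 1 sec intervals; 15 concentrations, triplicate.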
In general terms: A change in cytosolic calcium serves as a functional read-out for many receptors and channels.

Experiment [6] is described as follows: p53 small molecule agonists, cell-based qHTS assay with human liver microsomes (AID 1963577).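 Further: p53 response element beta-lactamase reporter cells with liver microsomes plus NADPH.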 The procedure, abridged: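 Steps: plate p53RE-bla cells, incubate 5 h at 37 C; add compound in DMSO; add microsomes (0.5 mg/mL final) and NADPH (0.5 mg/mL final); incubate 16 h at 37 C; add LiveBLAzer, 2 h RT; read fluorescence.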
A short description of experiment [7]: p53 small molecule agonists, cell-based qHTS assay with rat liver microsomes (AID 1963578). An outline of the steps:
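Metabolic activation is supplied by rat liver microsomes with NADPH (each 0.5 mg/mL final). p53RE-bla cells incubate with compound 16 h at 37 C; reporter activity is measured by LiveBLAzer fluorescence.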

The nature of experiment [8]: p53 small molecule agonists, cell-based qHTS assay with human liver microsomes: qHTS cell viability counter screen (AID 1963579). Further: nearly all actives have a fitted effect of over 45% in size. An outline of the steps: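 After the 460/530 nm beta-lactamase read, CellTiter-Glo was added to the same wells and luminescence measured after 30 min at room temperature, giving viability of p53RE-bla cells treated 16 h with compounds plus microsomes and NADPH.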

A short description of experiment [9]: p53 small molecule agonists, cell-based qHTS assay with rat liver microsomes: qHTS cell viability counter screen (AID 1963580). Further: nearly all actives have a fitted effect of over 45% in size. The procedure, abridged:
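p53RE-bla HCT-116 cells (4,000/well) rested 5 h at 37 C, then given Tox21 compounds in DMSO with rat liver microsomes (0.5 mg/mL final) plus NADPH (0.5 mg/mL final) for 16 h at 37 C. Viability read by CellTiter-Glo luminescence after 30 min at room temperature.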
A general note: In qHTS, concentration-response curves come from the screen itself.

Experiment [10] is described as follows: p53 small molecule agonists, cell-based qHTS assay: qHTS cell viability counter screen (AID 1963581). Further: nearly all actives have a fitted effect of over 45% in size. An outline of the steps:
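p53RE-bla HCT-116 cells, compounds added 5 h after plating and incubated 16 h at 37 C. Cytotoxicity measured in the same wells as intracellular ATP by CellTiter-Glo luminescence after 30 min at room temperature.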

Experiment [11] can be described thus: p53 small molecule agonists, cell-based qHTS assay (AID 1963582; active means well fitted activation curve with a large enough effect in the signal ratio in the repeat runs, not every such curve was filed as active; the % refers to the signal ratio). The procedure, abridged:
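p53RE-bla reporter cells, compounds added in DMSO after 5 h plating, incubated 16 h at 37 C. Beta-lactamase read via 2 h room-temperature LiveBLAzer B/G FRET substrate, fluorescence intensity.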

Experiment [12] has as its target 5-hydroxytryptamine receptor 2A (Homo sapiens) (UniProt P28223). The experiment is described as follows: 5-hydroxytryptamine receptor 2A (HTR2A) small molecule antagonists, cell-based qHTS assay (AID 1963586). Further: nearly all actives have a fitted effect of over 45% in size. The procedure, abridged:
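Antagonist-mode intracellular calcium assay: DOI (4 nM) added after 5 min compound pre-incubation at room temperature to dye-loaded HTR2A-CHO cells. Fluorescence followed for 3 min, sampled every second.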

Experiment [13] shares this target. The experiment is described as follows: 5-hydroxytryptamine receptor 2A (HTR2A) small molecule agonists, cell-based qHTS assay (AID 1963587). Further: nearly all actives have a fitted effect of over 30% in size. The procedure, abridged: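 HTR2A-CHO cells, plated 18 h at 37 C/5% CO2, dye-loaded 1 h at 37 C; compounds in DMSO added by pin tool (agonist mode). Intracellular calcium flux read as kinetic fluorescence on FDSS over 2 min at 1 s intervals.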

The target in experiment [14] is Muscarinic acetylcholine receptor M1 (Homo sapiens) (UniProt P11229). In words: Cholinergic receptor muscarinic 1 (CHRM1) small molecule antagonists, cell-based qHTS assay (AID 1963588). Further: nearly all actives have a fitted effect of over 40% in size. The procedure, abridged:
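CHRM1-CHO calcium-flux assay, antagonist mode. Cells were seeded 18 h, dye-loaded 1 h at 37 C and given compound for 5 min at RT, then acetylcholine was added at 50nM. FDSS fluorescence was read 3 min; 15 concentrations, three runs.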

Experiment [15] shares this target. The experiment is described as follows: Cholinergic receptor muscarinic 1 (CHRM1) small molecule agonists, cell-based qHTS assay (AID 1963589). Further: nearly all actives have a fitted effect of over 35% in size. An outline of the steps:
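CHO cells stably expressing human CHRM1 were loaded with calcium dye for 1 h at 37 C, then compound was added in agonist mode. Intracellular calcium fluorescence was followed kinetically at 1 s intervals. Fifteen concentrations were tested in three independent runs.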

Experiment [16] can be described thus: cAMP Responsive Elements (CRE) small molecule agonists, cell-based qHTS assay (AID 1963590). The procedure, abridged:
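CRE-bla HEK 293T cells, 2,000/well in DMEM with 10% dialyzed FBS and 25 mM HEPES, pre-incubated 18 h at 37 C, then exposed to compound 3 h at 37 C. Beta-lactamase reporter read with LiveBLAzer B/G FRET substrate after 2 h at room temperature.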

Experiment [17] is described as follows: cAMP Responsive Elements (CRE) small molecule antagonists, cell-based qHTS assay (AID 1963591; active means well fitted inhibition curve with a large enough effect in the signal ratio in the repeat runs, not every such curve was filed as active; the % refers to the signal ratio). The procedure, abridged:
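CRE-bla HEK293T cells plated 18 h, then given compound plus NKH477 at 0.25 uM final for 3 h at 37C. Beta-lactamase reporter read with LiveBLAzer B/G FRET substrate after 2 h at room temperature.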

Experiment [18] concerns the target Beta-2 adrenergic receptor (Homo sapiens) (UniProt P07550). The experiment is described as follows: Adrenergic beta2 receptor (ADRB2) small molecule antagonists, cell-based qHTS assay (AID 1963592). Further: series mostly up to about 92 µM; nearly all actives have a fitted effect of over 50% in size. The procedure, abridged:
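Cells (CHO, stable ADRB2 overexpression) incubated 18-20hr at 37C; compounds added from DMSO; agonist mix (1nM isoproterenol, 100uM IBMX, 25uM Ro-20-1724) added; 0.5hr RT; d2-cAMP and anti-cAMP-cryptate added; 1hr RT; 665/615 nm read.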

Experiment [19] concerns the target D(2) dopamine receptor (Homo sapiens) (UniProt P14416). In words: Dopamine D2 receptor (DRD2) small molecule agonists, cell-based qHTS assay (AID 1963594). Further: nearly all actives have a fitted effect of over 35% in size. An outline of the steps:
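HEK293 cells stably expressing DRD2 were cultured 24 h at 37 C, then given Ro20-1724 (0.1 mM final) and compounds for 10 min at room temperature. NKH477 (200nM) was then added for 30 min. cAMP was read by HTRF.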

The target is the same in experiment [20]. In words: Dopamine D2 receptor (DRD2) small molecule antagonists, cell-based qHTS assay (AID 1963595; active means well fitted inhibition curve with a large enough effect in the signal ratio in the repeat runs, with a control signal flat; the % refers to the signal ratio). The procedure, abridged:
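Human DRD2 antagonist qHTS measuring cAMP by HTRF. The cells are exposed to compound for 10 min, then to NKH477 (200 nM) and quinpirole (12 nM) for 30 min at RT, with Ro20-1724 (0.1 mM) present throughout.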

Inconclusive results are not listed. Active and inactive are the calls of the source. Unless noted, the call rests on the fitted dose curve.

Beta-2 adrenergic receptor (Homo sapiens), sequence (P07550 whole entry, looked up): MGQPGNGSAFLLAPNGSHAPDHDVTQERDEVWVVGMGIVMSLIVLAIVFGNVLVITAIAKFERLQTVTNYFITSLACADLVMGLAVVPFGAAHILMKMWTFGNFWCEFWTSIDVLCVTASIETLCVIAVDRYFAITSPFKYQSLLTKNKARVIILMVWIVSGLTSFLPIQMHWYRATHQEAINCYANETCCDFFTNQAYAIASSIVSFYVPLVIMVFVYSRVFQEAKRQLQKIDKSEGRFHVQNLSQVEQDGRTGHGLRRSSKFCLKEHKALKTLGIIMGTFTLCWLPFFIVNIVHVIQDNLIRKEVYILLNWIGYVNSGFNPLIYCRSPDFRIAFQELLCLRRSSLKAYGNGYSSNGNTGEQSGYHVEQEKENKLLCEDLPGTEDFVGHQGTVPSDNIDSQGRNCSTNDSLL
D(2) dopamine receptor (Homo sapiens), sequence (P14416 whole entry, looked up): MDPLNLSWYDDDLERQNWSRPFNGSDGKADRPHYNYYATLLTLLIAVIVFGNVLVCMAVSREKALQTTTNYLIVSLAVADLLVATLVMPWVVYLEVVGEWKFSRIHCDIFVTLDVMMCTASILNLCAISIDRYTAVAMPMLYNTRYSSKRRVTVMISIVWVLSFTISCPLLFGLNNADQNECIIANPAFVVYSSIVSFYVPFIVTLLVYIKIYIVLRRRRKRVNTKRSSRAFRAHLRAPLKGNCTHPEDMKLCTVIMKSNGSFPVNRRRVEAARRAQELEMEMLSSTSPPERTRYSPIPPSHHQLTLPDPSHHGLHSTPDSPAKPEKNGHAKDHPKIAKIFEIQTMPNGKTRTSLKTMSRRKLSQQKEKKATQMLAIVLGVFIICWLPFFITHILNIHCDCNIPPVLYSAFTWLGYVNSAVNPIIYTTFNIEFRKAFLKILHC
Gonadotropin-releasing hormone receptor (Homo sapiens), sequence (P30968 whole entry, looked up): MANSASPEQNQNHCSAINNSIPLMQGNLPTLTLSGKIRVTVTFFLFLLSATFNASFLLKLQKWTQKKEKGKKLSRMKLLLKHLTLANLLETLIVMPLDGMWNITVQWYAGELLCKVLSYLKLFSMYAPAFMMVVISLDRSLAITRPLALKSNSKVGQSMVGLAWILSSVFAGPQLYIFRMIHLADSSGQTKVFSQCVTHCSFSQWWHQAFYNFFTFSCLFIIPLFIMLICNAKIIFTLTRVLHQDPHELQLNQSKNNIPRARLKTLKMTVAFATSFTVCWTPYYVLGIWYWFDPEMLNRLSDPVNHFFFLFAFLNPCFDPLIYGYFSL
Muscarinic acetylcholine receptor M1 (Homo sapiens), sequence (P11229 whole entry, looked up): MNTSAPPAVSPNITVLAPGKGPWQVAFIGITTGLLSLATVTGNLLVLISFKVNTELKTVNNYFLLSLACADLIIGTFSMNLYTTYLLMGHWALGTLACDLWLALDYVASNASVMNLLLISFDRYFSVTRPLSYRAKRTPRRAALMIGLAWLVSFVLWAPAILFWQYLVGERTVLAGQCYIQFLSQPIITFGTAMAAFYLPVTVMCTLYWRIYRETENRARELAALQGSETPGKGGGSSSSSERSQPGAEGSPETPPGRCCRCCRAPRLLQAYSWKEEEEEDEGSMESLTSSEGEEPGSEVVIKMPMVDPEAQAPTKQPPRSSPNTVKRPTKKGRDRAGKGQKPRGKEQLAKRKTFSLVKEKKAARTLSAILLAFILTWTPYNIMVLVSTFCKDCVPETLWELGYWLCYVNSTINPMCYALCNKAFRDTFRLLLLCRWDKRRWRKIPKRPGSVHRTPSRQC
KiSS-1 receptor (Homo sapiens), sequence (Q969F8 whole entry, looked up): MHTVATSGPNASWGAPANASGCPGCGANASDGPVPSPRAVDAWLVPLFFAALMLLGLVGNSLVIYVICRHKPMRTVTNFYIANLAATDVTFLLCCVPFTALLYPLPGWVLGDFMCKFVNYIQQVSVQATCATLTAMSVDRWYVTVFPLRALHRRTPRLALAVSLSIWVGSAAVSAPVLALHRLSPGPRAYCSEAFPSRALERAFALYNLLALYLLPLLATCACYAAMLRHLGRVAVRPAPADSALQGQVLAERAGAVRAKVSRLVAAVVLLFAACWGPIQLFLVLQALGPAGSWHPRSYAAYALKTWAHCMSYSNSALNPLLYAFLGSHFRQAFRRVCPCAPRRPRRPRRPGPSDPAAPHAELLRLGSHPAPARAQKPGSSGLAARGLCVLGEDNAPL
5-hydroxytryptamine receptor 2A (Homo sapiens), sequence (P28223 whole entry, looked up): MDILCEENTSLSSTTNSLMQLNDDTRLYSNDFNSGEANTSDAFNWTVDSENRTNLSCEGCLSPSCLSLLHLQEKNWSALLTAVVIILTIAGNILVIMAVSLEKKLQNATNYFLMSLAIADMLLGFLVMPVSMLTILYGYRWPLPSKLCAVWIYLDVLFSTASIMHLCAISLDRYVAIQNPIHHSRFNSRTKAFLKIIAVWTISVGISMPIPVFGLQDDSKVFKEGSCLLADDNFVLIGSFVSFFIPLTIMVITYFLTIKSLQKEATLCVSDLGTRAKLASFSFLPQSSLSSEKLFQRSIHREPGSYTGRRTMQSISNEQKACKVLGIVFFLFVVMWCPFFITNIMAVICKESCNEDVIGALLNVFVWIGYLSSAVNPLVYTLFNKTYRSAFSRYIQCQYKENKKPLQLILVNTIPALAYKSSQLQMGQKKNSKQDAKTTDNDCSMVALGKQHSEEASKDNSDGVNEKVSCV

For the compound `Brc1cc(Br)cc(Br)c1`, the Potency entry in [1], in experiment [2], in experiment [3], in experiment [4], in experiment [5] and in [6] was “inactive” each time. Besides, the Potency result in experiment [7], in [8], in [9], in experiment [10], in experiment [11] and in [12] was “inactive” in each case. The Potency entry in [13], in [14], in [15], in [16], in experiment [17] and in [18] was “inactive” each time. In addition, the Potency result in experiment [19] and in [20] was “inactive” in each case.
For the compound `C=CCCCCCCCCC(=O)OCCCC`, the Potency result in [1], in [2], in experiment [3], in experiment [4], in experiment [5] and in [6] was “inactive” each time. Besides, the Potency entry in experiment [7], in experiment [8], in [9], in [10], in experiment [11] and in experiment [12] was “inactive” each time. Moreover, the Potency entry in [13], in [14], in experiment [15], in [16], in experiment [17] and in [18] was “inactive” each time. The Potency result in experiment [19] and in experiment [20] was “inactive” each time.
Consider `COc1nc(C)nc(NC(=O)NS(=O)(=O)c2ccccc2OCCCl)n1`, for which the Potency entry in [1], in experiment [2], in experiment [3], in experiment [4], in [5] and in [6] was “inactive” throughout. Moreover, the Potency entry in [7], in experiment [8], in [9], in [10], in experiment [11] and in experiment [12] was “inactive” throughout. Moreover, the Potency result in [13], in [14], in [15], in experiment [16], in experiment [17] and in experiment [18] was “inactive” throughout. In addition, the Potency result in [19] and in [20] was “inactive” in each case.
For the compound `NS(=O)(=O)c1ccccc1OC(F)(F)F`, the Potency result in experiment [1], in experiment [2], in experiment [3], in [4], in experiment [5] and in [6] was “inactive” throughout. In addition, the Potency entry in experiment [7], in experiment [8], in experiment [9], in experiment [10], in [11] and in experiment [12] was “inactive” each time. The Potency result in [13], in experiment [14], in [15], in experiment [16], in experiment [17] and in experiment [18] was “inactive” throughout. Besides, the Potency result in experiment [19] and in experiment [20] was “inactive” each time.
Turning to `O=C(O)c1cc2ccccc2nc1C(=O)O`, the Potency result in experiment [1], in experiment [3], in [4], in experiment [5], in experiment [6] and in experiment [7] was “inactive” throughout. Also, the Potency entry in experiment [8], in experiment [9], in experiment [10], in [11], in experiment [12] and in experiment [13] was “inactive” each time. Also, the Potency result in [14], in experiment [15], in experiment [16], in [17], in experiment [18] and in [19] was “inactive” in each case. Besides, the Potency entry in experiment [20] is “inactive”. The Potency in experiment [2] was 17.2 µM (active).
As to `O=C(O[C@@H](C(=O)O)[C@@H](OC(=O)c1ccccc1)C(=O)O)c1ccccc1`, the Potency result in [1], in experiment [2], in experiment [3], in experiment [4], in experiment [5] and in experiment [6] was “inactive” each time. Also, the Potency entry in experiment [7], in experiment [8], in [9], in experiment [10], in experiment [11] and in experiment [12] was “inactive” each time. Moreover, the Potency entry in [13], in [14], in experiment [15], in experiment [16], in experiment [17] and in experiment [18] was “inactive” in each case. Further, the Potency result in [19] and in experiment [20] was “inactive” each time.
As to `CCN(CC)CC(=O)Oc1ccc(NC(C)=O)cc1`, the Potency result in experiment [1], in [2], in [3], in experiment [4], in experiment [5] and in [6] was “inactive” each time. The Potency entry in experiment [7], in experiment [8], in experiment [9], in [10], in experiment [11] and in [12] was “inactive” each time. Further, the Potency result in [13], in [14], in experiment [15], in [16], in [17] and in experiment [18] was “inactive” each time. Besides, the Potency entry in experiment [19] and in [20] was “inactive” throughout.

Source of the values: PubChem BioAssay (Tox21).
